Test results published in PubChem BioAssay.
Values without a mark were called inactive. Where a call stands in place of a potency, no number is given. For part of these data: Potency and affinity values are given separately. Activity calls are given as the source filed them. Unless noted, how the calls were made is not given here.

Tests used:
[1] = antimalarial activity against Dd2 strain (AID 2302;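 active means growth inhibition above 50% at the single 2 µM test dose, taken to imply half-maximal potency below 2 µM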); conditions: P. falciparum Dd2 in RBCs, LDH growth readout, 72 h; at 2 µM; hits give high values
[2] = HepG2 cytotoxicity, primary screen, cytotoxicity control for P. falciparum antimalarial project, cell-based, ATP luminescence (AID 2303;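 active means inhibition above 50%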); conditions: HepG2 viability, 24-48 h, at 10 µM, hits give high values
[3] = molecular target: L-lactate dehydrogenase (Plasmodium falciparum (isolate CDC / Honduras)) (UniProt Q27743); assay: PfLDH activity inhibition – cell lysate, 3D7 strain, counter-screen for P. falciparum growth inhibition project (AID 2304); conditions: P. falciparum 3D7 crude extract, LDH APAD/NBT absorbance; at 2 µM; hits give high values
[4] = inhibition of 3D7 malaria parasite growth – strain 3D7 (AID 2306); conditions: P. falciparum 3D7 erythrocytic growth, LDH absorbance, 72 h; at 2 µM; hits give high values
[5] = molecular target: Calcium-dependent protein kinase 1 (Plasmodium falciparum (isolate 3D7)) (UniProt P62344); assay: PfCDPK1 kinase inhibitors, biochemical, TCAMS library (AID 1159585; cut-off not given, nearly all actives have IC50 up to about 0.98 µM;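 further: inhibitors leave more ATP so luminescence rises with inhibition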); conditions: recombinant PfCDPK1, Kinase-Glo ATP depletion luminescence
[6] = molecular target: Plasmodium falciparum protein kinase 6 (PK6, PF3D7_1337100) (UniProt Q8IDW1); assay: PfPK6 kinase inhibitors, biochemical, TCAMS library (AID 1159586); conditions: recombinant PfPK6, Kinase-Glo ATP depletion luminescence
[7] = molecular target: Protein kinase 7 (PK7), Plasmodium falciparum 3D7 (PF3D7_0213400) (UniProt Q7YTF7); assay: inhibition of Plasmodium PK7 catalytic activity – biochemical, TCAMS antimalarial set, Kinase-Glo luminescence (AID 1159587); conditions: recombinant PfPK7, Kinase-Glo ATP depletion luminescence
[8] = molecular target: Calcium-dependent protein kinase 4 (Plasmodium falciparum (isolate 3D7)) (UniProt Q8IBS5); assay: PfCDPK4 kinase inhibitors, biochemical, TCAMS library (AID 1159588; cut-off not given, nearly all actives have IC50 up to about 0.91 µM); conditions: recombinant PfCDPK4, Kinase-Glo ATP depletion luminescence
Calcium-dependent protein kinase 4 (Plasmodium falciparum (isolate 3D7)), sequence (Q8IBS5 whole entry, looked up): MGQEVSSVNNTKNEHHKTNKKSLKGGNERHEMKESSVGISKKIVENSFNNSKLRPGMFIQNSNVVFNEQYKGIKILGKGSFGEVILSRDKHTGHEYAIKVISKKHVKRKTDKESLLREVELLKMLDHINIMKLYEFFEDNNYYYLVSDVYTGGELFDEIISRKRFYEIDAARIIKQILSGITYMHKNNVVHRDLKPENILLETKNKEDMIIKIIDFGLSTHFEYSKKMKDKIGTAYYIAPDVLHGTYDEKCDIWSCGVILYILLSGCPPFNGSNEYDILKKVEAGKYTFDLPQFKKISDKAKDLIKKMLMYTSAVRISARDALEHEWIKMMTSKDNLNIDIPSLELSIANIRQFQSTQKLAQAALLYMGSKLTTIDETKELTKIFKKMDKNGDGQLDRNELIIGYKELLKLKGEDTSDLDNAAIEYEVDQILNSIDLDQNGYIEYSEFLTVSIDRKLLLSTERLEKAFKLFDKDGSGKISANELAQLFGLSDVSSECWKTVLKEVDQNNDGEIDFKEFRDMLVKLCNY

Protein kinase 7 (PK7), Plasmodium falciparum 3D7 (PF3D7_0213400), sequence (Q7YTF7 1-343): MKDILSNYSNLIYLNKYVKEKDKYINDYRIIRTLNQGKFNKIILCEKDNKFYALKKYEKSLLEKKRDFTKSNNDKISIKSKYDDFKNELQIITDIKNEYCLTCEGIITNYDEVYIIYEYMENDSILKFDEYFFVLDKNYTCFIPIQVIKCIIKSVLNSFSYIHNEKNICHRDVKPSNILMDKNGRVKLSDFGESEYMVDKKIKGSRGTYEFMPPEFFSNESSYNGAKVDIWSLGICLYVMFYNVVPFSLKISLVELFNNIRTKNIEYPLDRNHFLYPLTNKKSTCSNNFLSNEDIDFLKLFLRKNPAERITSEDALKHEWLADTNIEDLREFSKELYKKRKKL
L-lactate dehydrogenase (Plasmodium falciparum (isolate CDC / Honduras)), sequence (Q27743 whole entry, looked up): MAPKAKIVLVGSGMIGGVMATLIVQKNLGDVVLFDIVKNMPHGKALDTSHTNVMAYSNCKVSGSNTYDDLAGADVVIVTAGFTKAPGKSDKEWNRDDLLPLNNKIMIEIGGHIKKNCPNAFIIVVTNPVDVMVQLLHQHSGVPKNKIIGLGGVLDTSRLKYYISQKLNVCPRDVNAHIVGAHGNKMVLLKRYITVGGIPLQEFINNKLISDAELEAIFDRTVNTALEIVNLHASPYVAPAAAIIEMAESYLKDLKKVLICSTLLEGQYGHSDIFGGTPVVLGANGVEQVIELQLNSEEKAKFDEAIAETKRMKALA
Plasmodium falciparum protein kinase 6 (PK6, PF3D7_1337100), sequence (Q8IDW1 1-305): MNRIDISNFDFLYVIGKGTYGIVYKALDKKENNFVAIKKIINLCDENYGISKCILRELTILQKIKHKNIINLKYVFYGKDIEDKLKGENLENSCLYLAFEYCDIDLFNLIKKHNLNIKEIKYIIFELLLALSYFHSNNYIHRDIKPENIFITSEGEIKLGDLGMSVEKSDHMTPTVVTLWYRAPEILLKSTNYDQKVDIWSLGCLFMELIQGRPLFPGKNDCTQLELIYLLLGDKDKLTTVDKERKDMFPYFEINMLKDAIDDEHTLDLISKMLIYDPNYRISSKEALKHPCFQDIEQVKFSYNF
Calcium-dependent protein kinase 1 (Plasmodium falciparum (isolate 3D7)), sequence (P62344 whole entry, looked up): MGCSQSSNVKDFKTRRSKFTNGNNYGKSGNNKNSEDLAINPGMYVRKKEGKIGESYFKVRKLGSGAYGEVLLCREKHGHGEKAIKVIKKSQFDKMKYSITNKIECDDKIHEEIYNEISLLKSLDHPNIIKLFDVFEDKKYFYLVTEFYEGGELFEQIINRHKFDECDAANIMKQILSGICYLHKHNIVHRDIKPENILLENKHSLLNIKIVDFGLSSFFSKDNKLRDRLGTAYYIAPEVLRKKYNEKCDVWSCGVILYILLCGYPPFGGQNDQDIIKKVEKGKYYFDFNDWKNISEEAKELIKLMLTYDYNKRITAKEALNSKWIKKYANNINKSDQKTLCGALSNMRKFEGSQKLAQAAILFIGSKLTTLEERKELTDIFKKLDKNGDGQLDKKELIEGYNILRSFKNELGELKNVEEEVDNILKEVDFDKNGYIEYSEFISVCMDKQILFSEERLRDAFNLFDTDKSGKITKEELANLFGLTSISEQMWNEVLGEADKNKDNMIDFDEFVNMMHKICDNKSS

| SMILES | growth inhibition [1] | inhibition [2] | inhibition [3] [%] | growth inhibition [4] | outcome [5] | outcome [6] | outcome [7] | outcome [8] |
| --- | --- | --- | --- | --- | --- | --- | --- | --- |
| Clc1ncccc1-c1nc(NCCC(c2ccccc2)c2ccccc2)no1 | 82% (active) | 12% | 3 | 94% (active) | inactive | inactive | inactive | inactive |
| CC(C)(C)c1ccc(Cn2c(=N)n(CC(=O)c3ccc(-c4ccccc4)cc3)c3ccccc32)cc1 | 50% (active) | 63% (active) | -5 | 98% (active) | inactive | inactive | inactive | inactive |
| CC(=O)c1ccc(-c2ccccc2)s1 | 2% | -2% | 8 | 92% (active) | inactive | inactive | inactive | inactive |
| c1cc(CNCC2CCCO2)cc(-c2cccc(-c3nc4ccccc4[nH]3)c2)c1 (configuration not stated) | 7% | 15% | 3 | 100% (active) | inactive | inactive | inactive | inactive |
| COc1ccc(N2C(=O)c3c(c4ccccc4n3C)C2c2ccccc2O)cc1 (configuration not stated) | 91% (active) | 32% | 3 | 96% (active) | inactive | inactive | inactive | inactive |
| CC1(C)N=C(N)N=C(N)N1OCCOc1ccc2ccccc2c1 | 96% (active) | 70% (active) | 5 | 93% (active) | inactive | inactive | inactive | inactive |
| C=CCc1cc(Cc2cnc(N)nc2N)c2ccc(C)nc2c1O | 3% | 51% (active) | 0 | 84% (active) | inactive | inactive | inactive | inactive |
| Cc1ccc(CN2CCCN(Cc3ccc(C(=O)Nc4ccc(Cl)cc4)cc3)CC2)s1 | 5% | 53% (active) | 3 | 85% (active) | inactive | inactive | inactive | inactive |
| COc1ccc(CNc2ncnc3c2[nH]c2ccc(F)cc23)cc1 | 71% (active) | 38% | -3 | 93% (active) | inactive | inactive | inactive | inactive |
| COc1ccc(CCNC(=O)c2cnc3c(c2)nc(-c2cnc(-c4ccccc4)[nH]2)n3CCc2cnc[nH]2)cc1 | 70% (active) | 16% | 1 | 96% (active) | inactive | inactive | inactive | inactive |
| CO/C(=C\C=C\c1cc2cc(Cl)c(Cl)cc2[nH]1)C(=O)NCC(C)(C)CN(C)C | 27% | 35% | 1 | 81% (active) | inactive | inactive | inactive | inactive |
| O=C1CSc2ccc(CNC3CCN(CCc4c(F)cnc5ccc(F)cc45)CC3)nc2N1 | 16% | 13% | 1 | 97% (active) | inactive | inactive | inactive | inactive |
| CCCN1CCN(CC(O)CNC(=O)Nc2ccc(Br)cc2)CC1 (configuration not stated) | 100% (active) | 10% | 0 | 101% (active) | inactive | inactive | inactive | inactive |
| COc1ccc2nccc([C@@H](O)CN3CCC(NCc4cc5cccc(OC)c5o4)CC3)c2c1 | 81% (active) | 10% | -8 | 99% (active) | inactive | inactive | inactive | inactive |
| Cc1cc(C(=O)Nc2ccc3c(c2)CCN3C2CCN(Cc3cccc4cc[nH]c34)C2)no1 (configuration not stated) | 96% (active) | -1% | 1 | 97% (active) | inactive | inactive | inactive | inactive |
| O=C(NCc1ccc(C(=O)NC2CCCCC2)cc1)c1ccc(O)c(-c2ccc(Cl)c(Cl)c2)c1 | -4% | 5% | -6 | 93% (active) | inactive | inactive | inactive | inactive |
| COc1ccc(-c2ccc(NC(=O)c3cccc(C#N)c3)cc2)cc1CN1CCC(O)CC1 | 84% (active) | 21% | 7 | 101% (active) | inactive | inactive | inactive | inactive |
| Clc1ccc(CNc2nc(NCCc3cnc[nH]3)nc(NC3CCCCC3)n2)cc1 | 1% | -5% | -3 | 100% (active) | inactive | inactive | inactive | inactive |
| O=C(/C=C/c1ccc(Cl)c(Cl)c1)NCCCCN1CCC(c2c[nH]c3ccccc23)CC1 | 11% | 57% (active) | -2 | 91% (active) | inactive | inactive | inactive | inactive |
| Cc1cc(OCCCN2CCCCC2)ccc1NC(=O)COc1ccc(Cl)cc1C(=O)c1cc(Cl)cc(C#N)c1 | 16% | 28% | -8 | 93% (active) | inactive | inactive | inactive | inactive |

| SMILES | growth inhibition [1] | inhibition [2] | inhibition [3] [%] | growth inhibition [4] | outcome [5] | outcome [6] | outcome [7] | outcome [8] |
| --- | --- | --- | --- | --- | --- | --- | --- | --- |
| CCCCN(CCCC)CCNC(=O)c1ccc(-c2nc3ccc(Cl)cc3[nH]2)c(OCC)c1 | 80% (active) | 0% | 9 | 101% (active) | inactive | inactive | inactive | inactive |
| Cc1ccc(O)c(Nc2c3c(c(C#N)c4nc5ccccc5n24)CCC3)c1 | 2% | 7% | -3 | 85% (active) | inactive | inactive | inactive | inactive |
| O=C(/C=C/c1ccc(Cl)c(Cl)c1)N1CCC(CCCN2CCC(c3c[nH]c4ccccc34)CC2)CC1 | 45% | 44% | -1 | 101% (active) | inactive | inactive | inactive | inactive |
| Oc1ccc2[nH]c(-c3ccc(F)cc3F)nc2c1CN1CCC(O)(c2ccccc2)CC1 | 70% (active) | 16% | -2 | 96% (active) | inactive | inactive | inactive | inactive |
| CCc1nc2ccc(C(=O)OC)nc2n1Cc1ccc2oc(-c3ccccc3N)c(Br)c2c1 | 75% (active) | 8% | -2 | 93% (active) | inactive | inactive | inactive | inactive |
| O=C(/C=C/c1ccc(Cl)cc1)NCCCCCN1CCCN(C(=O)Nc2ccc(F)c(Cl)c2)CC1 | 6% | 29% | 1 | 94% (active) | inactive | inactive | inactive | inactive |
| Clc1cc(Cl)c2cc(CNCCCNc3ccc4ccccc4n3)[nH]c2c1 | 54% (active) | 98% (active) | 3 | 99% (active) | inactive | inactive | inactive | inactive |
| COc1ccc2ncc(F)c(NC(=O)C3CCC(NCc4cc5cc(F)cc(F)c5[nH]4)CC3)c2n1 (configuration not stated) | 15% | 18% | 2 | 95% (active) | inactive | inactive | inactive | inactive |
| Cc1cc(C(=O)CN2C(=O)NC3(CCCc4ccccc43)C2=O)c(C)n1Cc1ccc(F)cc1 (configuration not stated) | 53% (active) | 4% | 2 | 92% (active) | inactive | inactive | inactive | inactive |
| CC(Nc1nncc(-c2cccc(F)c2)n1)c1ccc(F)cc1 (configuration not stated) | 89% (active) | 4% | 0 | 95% (active) | inactive | inactive | inactive | inactive |
| N#Cc1ccccc1N1CCN(C2CCC(NC(=O)c3n[nH]c4cc(C(F)(F)F)ccc34)CC2)CC1 (configuration not stated) | 34% | 15% | -4 | 84% (active) | inactive | inactive | inactive | inactive |
| O=C(NCc1ccc(Cl)c(Cl)c1)c1ccc(-c2nc3cc(F)c(F)cc3[nH]2)cc1 | 12% | -2% | -2 | 81% (active) | inactive | inactive | inactive | inactive |
| COc1cccc(C(=O)Nc2nonc2-c2ccc(OC)c(OC)c2)c1 | 50% (active) | 7% | -8 | 97% (active) | inactive | inactive | inactive | inactive |
| CS(=O)(=O)CCNCc1nc(-c2ccc3c(=O)[nH]cnc3c2)cs1 | 96% (active) | 81% (active) | 0 | 86% (active) | inactive | inactive | inactive | inactive |
| Cc1cc(NC2CCCC2)nc(Nc2ccc(F)cc2)n1 | 74% (active) | 22% | -3 | 100% (active) | inactive | inactive | inactive | inactive |
| Cc1ccccc1C1CCN(c2ccc(C(=O)NC3CC3)cn2)CC1 | 95% (active) | 17% | -2 | 95% (active) | inactive | inactive | inactive | inactive |
| CC(C)C[C@H](NC(=O)c1cc(-c2ccc(C(C)(C)C)cc2)no1)C(=O)O (tested in a mixture with another compound) | 6% | 3% | -3 | 95% (active) | inactive | inactive | inactive | inactive |
| COC(=O)C1=C(C)NC2=C(C(=O)CC(c3ccc(OC)c(OC)c3)C2)C1c1cccc(O)c1 (configuration not stated) | 69% (active) | 2% | 5 | 99% (active) | inactive | inactive | inactive | inactive |
| COc1ccc2nccc([C@@H](O)CN3CCC(NC(=O)C(c4cc5ccccc5o4)N4CCC(Cc5ccccc5)CC4)CC3)c2c1 (some centres not stated) | 82% (active) | 11% | 0 | 100% (active) | inactive | inactive | inactive | inactive |
